Out of some 2,100 compounds screened, about 1,100 (52%) were called active. Not shown: some 29% with an inconclusive outcome. Calls come from the whole dose curve; as a rule, active = well fitted inhibition curve with a large enough effect; inconclusive = small, poorly fitted or top-dose-only effect; inactive = no such curve, though single readings can be large or run the other way. So high a share suggests a set chosen from earlier hits. The list shows a part of the results.
Potency is the fitted concentration of half-maximal effect.

Sequence of DNA dC->dU-editing enzyme APOBEC-3F (Homo sapiens) (Q8IUX4 whole entry, looked up): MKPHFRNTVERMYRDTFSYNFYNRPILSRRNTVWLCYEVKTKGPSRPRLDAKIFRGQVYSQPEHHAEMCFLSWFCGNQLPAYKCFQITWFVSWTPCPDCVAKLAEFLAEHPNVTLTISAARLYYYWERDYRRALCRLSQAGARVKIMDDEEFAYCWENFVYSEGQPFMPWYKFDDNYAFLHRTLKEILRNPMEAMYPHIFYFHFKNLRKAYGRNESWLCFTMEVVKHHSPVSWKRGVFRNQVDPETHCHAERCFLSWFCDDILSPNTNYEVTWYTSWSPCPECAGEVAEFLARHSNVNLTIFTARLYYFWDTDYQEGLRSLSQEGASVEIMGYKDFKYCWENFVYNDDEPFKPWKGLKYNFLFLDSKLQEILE

The test has as its target DNA dC->dU-editing enzyme APOBEC-3F (Homo sapiens) (UniProt Q8IUX4). Briefly: qHTS for inhibitors of Vif-A3F interactions: Cherry picks counterscreen. Note: nearly all actives have a fitted effect of over 65% in size. The conditions noted are these: HeLa A3F-eYFP/Vif cells, eYFP fluorescence, 24 h; series mostly up to 46.1 µM. The text has this:
The recent discovery and characterization of host restriction factors, which provide a potent defense to invading retroviruses, has provided new targets for antiviral drug development. APOBEC3G (A3G) and APOBEC3F (A3F) are potent cytidine deaminases that block HIV-1 replication; HIV-1 expresses the Vif protein, which counteracts A3G and A3F by binding to them and inducing their proteasomal degradation. The Vif-A3G and Vif-A3F interactions provide two potential targets for development of small molecules which can interfere with the ability of Vif to degrade A3G or A3F. […] To identify inhibitors that can interfere with Vif mediated degradation of A3G and A3F, we have developed Hela cell lines that stably express A3G or A3F tagged with eYFP at the C-terminal end (A3G-eYFP or A3F-eYFP, respectively) and Vif. In the absence of an inhibitor, Vif induces degradation of A3G-eYFP and A3F-eYFP, and the cells are not fluorescent. In the presence of an inhibitor, it is expected that Vif will be unable to degrade A3G-eYFP and/or A3F-eYFP, resulting in an increase in yellow fluorescence. In this counterscreen assay, Vif A3F was screened against the cherry picks ordered from the MLSMR. NIH Chemical Genomics Center [NCGC] NIH Molecular Libraries Probe Centers Network [MLPCN] MLPCN Grant: MH093245 Assay Submitter (PI): Vinay Pathak, National Cancer Institute
A3F-Vif cells were harvested from T225 flask and resuspended in phenol free OPTI-MEM medium with 5% FBS. Then 5 uL of 140,000 cells/mL resuspended cells was dispensed into each well of low base Aurora COC 1,536-well plates (black walled, clear bottom) using a Multidrop Combi dispenser. After overnight culture at 37 deg C with 5% CO2, a total of 23 nL of compounds at 5 selected concentrations from the NPC or positive control (2 mM stock of MG132) in DMSO was transferred to each well of the assay plate using a pintool (Kalypsys, San Diego, CA), and the plates were further incubated at 37 deg C with 5% CO2 for 24 hours. After that, the plates were measured on Acumen Explorer (TTP Lab Tech). The fluorescence was detected by 488 nm/Ex and […].
In the case of `Cc1ccc2nsnc2c1NC(=O)c1ccc(-c2cc(Cl)ccc2Cl)o1`, the Potency was 14 µM (active).
For `Cc1ccc2c(c1C)NC(=O)CC(c1ccccc1O)=N2`, the Potency entry is “inactive”.
Consider `CCN1/C(=C/c2ccc3ccccc3[n+]2CC)C=Cc2ccccc21`, for which the Potency entry is “inactive”.
With `COC(=O)CCS(=O)(=O)c1nc(-c2ccccc2)cc(C(F)(F)F)n1` the figure was 12.5 µM (active); with `O=S(=O)(Nc1nc2ccccc2nc1N1CCN(c2ccccc2)CC1)c1ccc(F)cc1`, 18.4 µM (active); with `O=C(Nc1ccc([N+](=O)[O-])cc1)C(Cc1ccccc1)N1C(=O)c2cccc3cccc(c23)C1=O` (stereo not drawn), 15.8 µM (active).
On to `CCC(=O)Nc1nc2ccc(NC(=O)c3cc(OC)c(OC)c(OC)c3)cc2s1`, for which the Potency entry was “inactive”.
With `O=C(c1ccccn1)C1CCCN(Cc2cn[nH]c2-c2cc3ccccc3o2)C1` (stereo not drawn) the entry was “inactive”.
With `O=S(=O)(Nc1nc2ccccc2nc1Nc1cccc(S(=O)(=O)N2CCCCC2)c1)c1ccccc1` the figure was 18.4 µM (active).
For the molecule `CN1C2=CC=CC=CC2=[N+](C)C12C([N+](=O)[O-])=CC(=[N+]([O-])[O-])C=C2[N+](=O)[O-]` (stereo not drawn), the Potency was 12.5 µM (active).
With `Cc1ccc(NC(=S)N/N=C2\CCCCC2C)cc1` (stereo not drawn) the entry was “inactive”.
For the molecule `Cc1cc(C)nc(NC(=S)Nc2cccc(Cl)c2Cl)c1`, the Potency result is “inactive”.
With `CCCCN(CCC(=O)O)c1ccc(/C=C/c2ccnc3ccccc23)cc1`, the Potency was 18.4 µM (active).
Consider `CCN(CC)c1cc(C)c(/C=C/c2ccnc3ccccc23)cc1C`, for which the Potency is 20.6 µM (active).
As for `CN(C)c1ccc(/C=C2\SC(N3CCCCC3)=NC2=O)cc1`, the Potency was 23.1 µM (active).
Consider `Oc1ccc(C=NNC(=S)Nc2ccc(F)cc2)c(O)c1`, for which the Potency result is “inactive”.
In the case of `CC1(C(=O)NCc2ccco2)Cc2c(-c3cccc(C(N)=O)c3)ccnc2O1` (stereo not drawn), the Potency was 14 µM (active).
With `CCn1c(SCC(=O)N/N=C/c2ccc(C)s2)nc2ccccc21` the figure was 4.98 µM (active); with `COc1cc(OC)cc(C(=O)N2CC(=O)Nc3ccccc32)c1`, 1.25 µM (active); with `Cc1c(=O)n(OCc2ccc(Cl)cc2)c2ccccc2[n+]1[O-]`, “inactive”.
Turning to `COc1ccc(/C=N/NC(=O)c2cc3c(OC)ccc(OC)c3[nH]2)cc1O`, the Potency was 4.44 µM (active).
On to `Cc1ccc2nc3sc(C(=O)N4CCCc5ccccc54)c(N)c3cc2c1`, for which the Potency is 12.5 µM (active).
`O=C1/C(=C/c2ccc(O)cc2)SC(=S)N1Cc1cccnc1`: the Potency entry is “inactive”.
As for `COc1cccc(/C=N/n2c(C3CCCCC3)n[nH]c2=S)c1O`, the Potency result is “inactive”.
With `CCC(C)[C@H](NC(=O)N1CC(=O)Nc2ccccc21)C(=O)Nc1ccccc1C` (stereo partly drawn) the figure was 15.8 µM (active).
For `Cc1cc(C(=O)N/N=C/c2ccc3c(c2)OCO3)c2ccccc2n1`, the Potency was 4.44 µM (active).
For the molecule `O=C(Cc1nc2ccccc2[nH]c1=O)c1ccc(Cl)cc1`, the Potency is 8.2 µM (active).
`O=c1c(O)c(-c2cccs2)oc2ccccc12`: the Potency is 2.59 µM (active).
For `Nc1nn(-c2ccccc2)c(N)c1N=Nc1ccccc1`, the Potency was 2.23 µM (active).
With `CCCCCCc1cc2cc(-c3nnc(-c4ccccc4OC)o3)c(=O)oc2cc1O` the figure was 1.98 µM (active); with `O=C(Cn1c(=O)n(Cc2ccco2)c(=O)c2sc3ccccc3c21)Nc1ccccc1C(F)(F)F`, 23.1 µM (active); with `O=C(N=c1ccn(-c2nc3ccccc3nc2NS(=O)(=O)c2ccccc2)cc1)c1cccs1`, “inactive”.
For `CC(C)NC(=S)N/N=C/c1sc(N2CCCCC2)nc1-c1cccs1`, the Potency entry was “inactive”.
For `Cc1ccccc1NC(=O)CSC1=C(C#N)C(c2ccsc2)CC(=O)N1` (stereo not drawn), the Potency entry was “inactive”.
Turning to `CC(=O)Nc1ccc(Nc2c3c4c(cccc4n(C)c2=O)C(=O)c2ccccc2-3)cc1`, the Potency entry was “inactive”.
As for `Cc1cccc2cc3c(N)c(C(=O)N4CCOCC4)sc3nc12`, the Potency was 16.4 µM (active).
As for `Cc1ccc(C(=O)c2cc([N+](=O)[O-])ccc2N2CCOCC2)cc1C`, the Potency was 1.77 µM (active).
As for `Cc1[nH]c2ccccc2c1/C=C/c1ccnc2ccccc12`, the Potency was 3.26 µM (active).
In the case of `CCOc1cc(C)nc(NCc2ccccc2)n1`, the Potency entry was “inactive”.
As for `CCCOc1ccccc1C1CC(=O)Nc2cc3c(cc21)OCO3` (stereo not drawn), the Potency was 3.96 µM (active).
Turning to `CCN(c1ccc(NC(=O)CCc2nc3sc4c(c3c(=O)[nH]2)CCCC4)cc1)C(C)C`, the Potency result was “inactive”.
With `CC(=O)Nc1ccc2c(c1)Cc1ccc(Cl)cc1-2` the entry was “inactive”; with `N#Cc1sc2nc(-c3cccs3)cc(-c3ccc(Cl)cc3)c2c1N`, 12.5 µM (active); with `CSc1ccccc1NC(=O)COC(=O)/C=C/c1ccco1`, “inactive”.
`N#C/C(=C\c1ccc(-c2ccc(C(=O)O)cc2)o1)c1nc2ccccc2[nH]1`: the Potency is 2.59 µM (active).
As for `CN(C)c1ccc(/C=C/c2ccnc3c(Cl)ccc(Cl)c23)cc1`, the Potency is 5.17 µM (active).
As to `CC(NC(=S)Nc1cccc(C(F)(F)F)c1)C(C)(C)C` (stereo not drawn), the Potency result was “inactive”.
For `COc1ccc(S(=O)(=O)Nc2cccc(-c3ccc4nncn4n3)c2)cc1`, the Potency is 3.14 µM (active).
For `Cc1ccc(C(=O)NN(C)c2nc3ccccc3nc2C(F)(F)F)cc1`, the Potency was 2.8 µM (active).
With `Cc1cccc(NC(=O)/C=C/c2ccc([N+](=O)[O-])s2)c1` the figure was 7.31 µM (active).
Turning to `COC(=O)/C(=C\Nc1ccc(Cl)cc1Cl)NC(=O)c1ccc(OC)cc1`, the Potency is 3.96 µM (active).
With `CCN(CC)C(=O)Cn1c(C)c(/C=C/c2cc[n+](C)cc2)c2ccccc21`, the Potency was 7.9 µM (active).
`CN1/C(=C\C=C(/C#N)C(=O)Nc2ccc(Cl)cc2)C(C)(C)c2ccccc21`: the Potency was 5.59 µM (active).
With `CC(C)OC(=O)c1c2c(n3ccccc13)C(=O)c1ccccc1C2=O` the figure was 8.2 µM (active); with `Cc1cccc(C(=O)NC(=S)N2CCc3ccccc3C2)c1`, “inactive”.
As to `S=c1[nH]cnc2sc(-c3ccccc3)cc12`, the Potency entry was “inactive”.
`COc1ccc(-c2csc(NC(=S)NC(=O)/C=C/c3ccco3)n2)cc1Br`: the Potency is 6.27 µM (active).
`N#Cc1c(C(F)(F)F)cc(-c2ccco2)nc1SCc1ccccn1`: the Potency is 16.4 µM (active).
As to `O=C(NNc1ncc(C(F)(F)F)cc1Cl)c1c(Cl)cccc1Cl`, the Potency was 4.44 µM (active).
With `COc1ccccc1OCC(=O)NNC(=O)Nc1ccc(Cl)cc1`, the Potency is 15.8 µM (active).
`COc1ccc(C(=O)Nc2cc(C(C)=O)c(/C=C/N(C)C)oc2=O)cc1`: the Potency was 12.5 µM (active).
As to `CCCN1CCc2c(sc(NC(=O)c3ccc(S(=O)(=O)N(C)c4ccccc4)cc3)c2C(=O)NC)C1`, the Potency is 18.4 µM (active).
`Cc1ccc(C2=NN(S(=O)(=O)c3ccccc3)C(c3ccccc3O)C2)cc1` (stereo not drawn): the Potency was 18.4 µM (active).
With `COc1ccccc1N1C(=O)c2cccc3c(C(=O)O)ccc(c23)C1=O` the entry was “inactive”.
Take `O=[N+]([O-])c1ccc(N2CCN(Cc3ccccc3)CC2)c2c1no[n+]2[O-]`: the Potency is 15.8 µM (active).
As to `COc1cc2cc(-c3ccc(OC)c(OC)c3C)nc(N)c2cc1OC`, the Potency was 1.77 µM (active).
In the case of `COc1ccc(NC(=O)c2ccc3c(c2)c(C)c(C)n3Cc2ccc(F)cc2)cc1`, the Potency was 4.61 µM (active).
For the molecule `COc1cc(/C=N/Nc2ccc(Cl)nn2)cc(OC)c1O`, the Potency result is “inactive”.
With `CCN(CC(=O)NCc1ccc(F)cc1)C(=O)/C=C/c1ccc(OC)c(S(=O)(=O)NC(C)C)c1` the figure was 4.98 µM (active); with `CCN(CC)c1ccc(/C=C(/C#N)c2nc3ccccc3[nH]2)c(OC(C)C)c1`, 0.366 µM (active); with `COC(=O)C1=COC(C)C2CN3CCc4c([nH]c5cc(OC)c(OC)cc45)C3CC12` (stereo not drawn), “inactive”.
With `O=[N+]([O-])c1ccccc1S(=O)(=O)Nc1ccc(-c2ccc(N3CCOCC3)nn2)cc1`, the Potency entry is “inactive”.
`Cc1sc2nc(CSCC(=O)Nc3ccccc3C#N)[nH]c(=O)c2c1C`: the Potency result is “inactive”.
With `Cc1cccc(C(=O)Nc2nnc(C3=COCCO3)o2)c1`, the Potency result was “inactive”.
As to `COc1cc(C=C2C(=O)c3ccccc3C2=O)cc(OC)c1OC`, the Potency entry was “inactive”.
With `CN(C)c1ccc(/C=C(\C#N)C(=O)Nc2nc3c(s2)CCN(Cc2ccccc2)C3)cc1`, the Potency is 0.396 µM (active).
For the molecule `COc1cc2c(cc1OC)CN(C(=O)/C=C/c1cccs1)CC2`, the Potency was 2.8 µM (active).
As to `Cc1ccc(S(=O)(=O)Nc2cc(-c3nn(C)c(=O)c4ccccc34)ccc2N2CCOCC2)cc1`, the Potency is 12.5 µM (active).
On to `NNC(=O)c1cc2sccc2s1`, for which the Potency result is “inactive”.
In the case of `COc1ccccc1N=C1NC(=O)/C(=C/c2ccc(N(C)C)cc2)S1`, the Potency was 6.51 µM (active).
For `CCOC(=O)C(=Cc1ccc(-n2cncn2)cc1)C(=O)OCC`, the Potency is 7.9 µM (active).
With `CCOc1ccc(CNC(=O)c2ccccc2NC(=O)c2nsc3ccccc23)cc1` the figure was 16.4 µM (active).
On to `COc1cccc(N=C2NC(=O)/C(=C/c3cc([N+](=O)[O-])ccc3O)S2)c1`, for which the Potency result was “inactive”.
Turning to `Cc1c(N2C(=O)/C(=C/c3ccc(N(C)C)cc3)N(C)C2=S)c(=O)n(-c2ccccc2)n1C`, the Potency is 20.6 µM (active).
Take `Cn1nnnc1SCCNCc1cc(Br)ccc1OCc1ccccc1Cl`: the Potency entry was “inactive”.
As for `CCOc1cc(C#N)c(NC(=O)c2cccnc2)cc1OCC`, the Potency is 3.53 µM (active).
`COc1ccccc1NS(=O)(=O)c1cc([N+](=O)[O-])ccc1N/N=C/c1c[nH]c2ccccc12`: the Potency is 13 µM (active).
For the molecule `CCCn1nc(C(=O)N2CC(=O)Nc3ccccc32)c2ccccc2c1=O`, the Potency is 11.2 µM (active).
On to `O=[N+]([O-])c1cc(-c2nc(-c3ccccc3)no2)ccc1NCc1ccco1`, for which the Potency was 13 µM (active).
On to `O=C(Nc1nc(NC(=O)c2ccco2)n(-c2ccccc2)n1)c1ccccc1`, for which the Potency entry was “inactive”.
`CCOC(=O)c1ccc(NC(=O)CSc2nc(-c3ccc(OC)cc3)cc(C(F)(F)F)c2C#N)cc1`: the Potency is 23.1 µM (active).
Take `CCSc1nc2ccccc2n1C(=O)/C=C/c1ccc(OC)c(OC)c1`: the Potency was 4.98 µM (active).
For `COc1ccc(OC)c(NS(=O)(=O)c2ccc(Cl)s2)c1`, the Potency is 11.2 µM (active).

These data come from PubChem BioAssay AID651815 (National Center for Advancing Translational Sciences (NCATS), 2012).
